Inhibition data for 24 molecules are collected here from PubChem BioAssay AID1626 (SRMLSC, 2009).

Each structure is given as a SMILES string. Among all 220,000 compounds or so, about 2,000 (0.91%) were called active. Not shown: some 2% with an inconclusive outcome. The list is a sample of the results. Results with a measured potency or affinity are listed apart. A number with no mark means an inactive call. Rule as the data show it: inconclusive = inhibition above about 80% without an active follow-up result; inactive = below that; test concentration not stated here.

As usually defined, the inhibition is the change of the read-out against control, counted positive when it falls.

This assay in a line: M. tuberculosis H37Rv growth inhibitors, H37Rv strain (AID 1626).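 Also: bacteria incubated seven days before Alamar blue readout; 0% = bacteria only wells and 100% = bacteria with antibiotic wells.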 Particulars: hits give high values, concentration not given here.
Turning to `O=C(O)c1ccc(O)c(N2C(=O)Nc3ccccc3N2O)c1`, the inhibition was -1.41%.
As for `CC[C@@H]1C=C(C)C[C@H](C)C[C@H](OC)[C@H]2O[C@@](O)(C(=O)C(=O)N3CCCC[C@H]3C(=O)O[C@H](/C(C)=C/[C@@H]3CC[C@@H](O)[C@H](OC)C3)[C@H](C)[C@@H](O)CC1=O)[C@H](C)C[C@@H]2OC`, the figure is 5.69%; as for `Fc1cccc(CSc2nc3ncc(Cl)cc3[nH]2)c1`, -0.1%.
As for `CCc1[nH]c(=S)c(C#N)c2c1CCCC2`, the figure is -2.7%; as for `COc1cc2cc(/C=C/C(=O)c3ccco3)c(Cl)nc2cc1OC`, -1.16%; as for `CCOc1ccc2nc(Cl)c(/C=C/C(=O)c3ccco3)cc2c1`, 21.5%.
The same measure for `Cc1cccc2cc(/C=C/C(=O)c3ccco3)c(Cl)nc12`: 7.5%; for `Cc1ccc(N/C=C/C(=O)c2ccco2)c(O)c1`: -2.39%.
On to `Cc1nc([N+](=O)[O-])cn1CC(=O)NCCCO`, for which the inhibition is 8.65%.
As for `Cc1ccc(-n2c(CNC(=O)c3cccs3)nnc2SCC(=O)NO)cc1`, the figure is 2.75%.
With `COC(=O)c1ccc(CN2CCN(Cc3ccccc3)C(CCO)C2)cc1` (centres undefined), the inhibition was -3.82%.
The same measure for `COc1ccc(N(C(=O)c2ccco2)C(C(=O)NC2CCCC2)c2ccc(N(C)C)cc2)cc1OC` (centres undefined): -5.56%; for `Cc1ccccc1-c1cc2nc(-c3ccc([N+](=O)[O-])cc3)cc(=O)n2[nH]1`: -6.76%; for `O=c1cc(-c2ccccc2)nc2c(-c3ccccc3)c(C(F)(F)F)[nH]n12`: 2.66%.
The same measure for `CCCc1cc(=O)n2[nH]c(C)c(-c3ccccc3)c2n1`: 11.9%; for `COC(=O)Cc1cc(=O)n2[nH]c(C)c(-c3ccccc3)c2n1`: -0.6%.
The same measure for `COc1ccc(CCNCC(O)c2ccccc2)cc1` (centres undefined): -12.7%.
On to `CC(NC(=O)c1ccccc1NC(=O)c1ccncc1)c1ccccc1` (centres undefined), for which the inhibition is 6.19%.
As for `CC(C)OC(=O)/C(=C\c1cccc2ccccc12)NC(=O)c1ccccc1`, the figure is 11.6%; as for `N/C(=N\OC(=O)c1ccc(Cl)cc1)c1[nH]ncc1Br`, -8.82%.
With `CC(C)(C)NC(=O)c1ccc2c(c1)N(CC(=O)N1CCN(c3ccc(F)cc3)CC1)C(=O)C(C)(C)O2`, the inhibition was 8.11%.
The same measure for `O=C(O)c1cccc(S(=O)(=O)Nc2ccccc2N2CCOCC2)c1`: -1.57%; for `Cc1cccc(C(=O)O/N=C(\N)Cc2ccc([N+](=O)[O-])cc2)c1`: 7.62%; for `COc1ccccc1C1(CCN=Cc2ccc(N(C)C)cc2)CCOC(C)(C)C1` (centres undefined): 2.7%.
